{
  "source": "PubChem BioAssay (NCI)",
  "note": "The panel holds about 83,000 compounds, 20% with a hit somewhere; the sample as a whole holds those more often.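 Method: cells in 96-well plates; compound added at one concentration; 48 h incubation; percent growth measured; values under 10 scored active.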 Unmarked numbers belong to inactive results. Calls of active or inactive are those of the source.",
  "data": [
    {"tested_on": "EKVX NSCLC", "test": "NCI-60 one-dose screen, 48 h (100 = growth as untreated, 0 = no growth, -100 = all killed)", "conditions": "10 µM unless noted", "units": {"growth": "%"}, "values": [
      {"smiles": "Cn1ncc2c(C(=O)c3ccc(F)cc3)nc(C(C)(C)C)nc21", "growth": 98.9},
      {"smiles": "CN1c2ccccc2Sc2cc(/C=N/Nc3ccnc4cc(Cl)ccc34)ccc21", "growth": 94.2},
      {"smiles": "COCCOc1ccc2ncc(C#Cc3cncc(C(=O)Nc4ccc(CN5CCN(C)CC5)c(C(F)(F)F)c4)c3)n2n1", "growth": 33.6},
      {"smiles": "O=C(CCCCCCNC(=O)C(O)(O)C(F)(F)F)Nc1ncc(-c2ccccc2)s1", "growth": 20.8},
      {"smiles": "CCCCN1C(=O)/C(=c2\\sc3n(c2=O)C2C(NN=3)N(CC)C(=O)N2CC)c2cc(C)ccc21", "note": "(stereo not given)", "growth": 85.2}
    ]},
    {"tested_on": "SN12C renal", "test": "NCI-60 one-dose screen, 48 h (100 = growth as untreated, 0 = no growth, -100 = all killed)", "conditions": "10 µM unless noted", "values": [
      {"smiles": "CC(C)=CCC[C@](C)(O)[C@H]1CC[C@]2(C)[C@@H]1CC[C@@H]1[C@@]3(C)CC[C@H](N)C(C)(C)[C@@H]3CC[C@]12C", "growth": "96.1%"},
      {"smiles": "Cc1cc2nc(C(Cl)Cl)nc(-c3ccc(S(=O)(=O)N(C)C)cc3)n2n1", "growth": "55%"},
      {"smiles": "CCCCCCNC(=O)Oc1ccc(/C(=C(/C)c2ccc(OC)cc2)c2ccc(OCCN3CCCCCC3)cc2)cc1", "growth": "14.5%"},
      {"smiles": "Cc1nc(/N=C(N)/N=C(\\N)c2cccc(Br)c2)sc1C", "growth": "47.3%"},
      {"smiles": "O=c1nc(Nc2ccc([N+](=O)[O-])cc2O)sc2ccccc12", "growth": "34.5%"},
      {"smiles": "C#CCOc1ccc(-c2csc(NC(=O)C=C)n2)cc1NS(=O)(=O)c1cccc2c(N(C)C)cccc12", "growth": "31.2%"},
      {"smiles": "COc1ccc(C2CC(c3cccc(OCCCCOc4cccc(C5=NOC(c6ccc(OC)cc6)C5)c4)c3)=NO2)cc1", "note": "(stereo not given)", "growth": "95.3%"},
      {"smiles": "Cc1ccc(OCc2occc2C(=O)N2CCOCC2)cc1", "growth": "103%"},
      {"smiles": "O=S(=O)(NCCCNc1nccc(-c2[nH]c(-c3ccccc3)nc2-c2ccc(F)c(O)c2)n1)c1cccc2ccccc12", "growth": "63.2%"},
      {"smiles": "CCc1cc(OC(=O)N2CCC(N3CCCCC3)CC2)ccc1Nc1cc(-c2ccc(-n3cccn3)cc2)[nH]n1", "growth": "77.7%"},
      {"smiles": "O=C(COc1ccc(/C=C2\\C(=O)Nc3ccc(F)cc32)cc1)Nc1ccccc1", "growth": "102%"},
      {"smiles": "CC1=C(C)C(=O)C(Nc2cccc(C(=O)OC(C)(C)C)c2)=CC1=O", "growth": "61.3%"},
      {"smiles": "Cn1cc(-c2nnc(N)nc2-c2c[nH]c3ccc(F)cc23)c2cc(Br)ccc21", "growth": "38.1%"},
      {"smiles": "Cn1c(SCC(=O)c2ccc(F)cc2)nc2ccccc2c1=O", "growth": "91.4%"},
      {"smiles": "CN1CCN(c2ccc(Nc3nc(NCCCNS(=O)(=O)c4cccc5ccccc45)c4sccc4n3)cc2)CC1", "growth": "-3.36% (active)"},
      {"smiles": "CCCCCC[n+]1ccc(SCC(=O)n2ccc3ccccc32)c2ccccc21", "growth": "88.8%"},
      {"smiles": "COc1ccc(-c2cc(-c3ccc(N(C)C)cc3)n3c(n2)nc2ccccc23)cc1", "growth": "64.7%"},
      {"smiles": "CC(=O)N(O)CCCCCNC(=O)CCC(=O)N(O)CCCCCNC(=O)CCC(=O)N(O)CCCCCN(CCCCCCCCCC[P+](c1ccccc1)(c1ccccc1)c1ccccc1)CCCCCCCCCC[P+](c1ccccc1)(c1ccccc1)c1ccccc1", "growth": "1.45% (active)"},
      {"smiles": "CC1=C(C)C(=O)C(Nc2ccc3c(c2)OCCO3)=C(Br)C1=O", "growth": "99.7%"},
      {"smiles": "COc1ccc2c(c1)C=CC1(O2)Oc2ccc(OC)cc2C=C1C", "note": "(stereo not given)", "growth": "51.9%"},
      {"smiles": "C/C(=C(\\c1ccc(O)cc1)c1ccc(OCCN2CCCCCC2)cc1)c1ccc(Cl)cc1", "growth": "-84.7% (active)"},
      {"smiles": "Brc1cccc(-c2cc(-c3ccc4c(c3)OC=CO4)[nH]n2)c1", "growth": "59.3%"},
      {"smiles": "COc1ccc(C(C)=C(c2ccc(OCCN(C)C)cc2)c2ccc(OCCN(C)C)cc2)cc1", "growth": "0.111% (active)"},
      {"smiles": "NS(=O)(=O)c1ccc(Nc2nc(N/N=C/c3ccc4c(c3)OCO4)nc(Nc3ccccc3)n2)cc1", "growth": "54.3%"},
      {"smiles": "COc1ccc(C2c3[nH]c4ccc(Cl)cc4c3CCN2c2oc(CO)nc2C#N)cc1", "note": "(stereo not given)", "growth": "66.4%"},
      {"smiles": "CCc1cc2c(cc1Cl)nc1c(=O)[nH]c(=O)nc-1n2CCOCC(C)C", "growth": "57.4%"},
      {"smiles": "COc1ccc(-c2c3c(cn2Cc2cccc(OC)c2)-c2oncc2CCC3)cc1", "growth": "96.6%"},
      {"smiles": "COc1ccc(/C(=N\\NC(N)=S)c2ccc(Cl)cc2)cc1OC", "growth": "29%"},
      {"smiles": "O=C(CSc1nnc(-c2ccc(Cl)cc2)n1-c1ccccc1)Nc1ccccc1Cl", "growth": "29.4%"},
      {"smiles": "COc1ccc(-c2c(C(N)=O)c(N)n(Cc3nc4ccccc4[nH]3)c(=O)c2C#N)c(OC)c1", "growth": "101%"},
      {"smiles": "COc1ccc(-c2cnc(NC(=O)CCCCCCNC(=O)C(O)(O)C(F)(F)F)s2)cc1", "growth": "3.72% (active)"},
      {"smiles": "C#C[C@]1(O)CC[C@H]2[C@@H]3CC=C4c5sc(Nc6cc(C)cc(C)c6)nc5CC[C@]4(C)[C@H]3CC[C@@]21C", "growth": "51.4%"},
      {"smiles": "COC(=O)CNC(=O)c1cccc(-c2cc(=O)c3c(OC)c(OC)c(OC)cc3o2)c1", "growth": "104%"},
      {"smiles": "CCC1=Cc2c(OC)cccc2OC12C=Cc1c(OC)cccc1O2", "note": "(stereo not given)", "growth": "42%"},
      {"smiles": "Cc1ccc2c(n1)C(=O)C(Cl)=C(Nc1ccc(C#N)cc1)C2=O", "growth": "98%"},
      {"smiles": "Cn1ncc2c(C(=O)c3ccc(F)cc3)nc(C(C)(C)C)nc21", "growth": "96.2%"},
      {"smiles": "CN1c2ccccc2Sc2cc(/C=N/Nc3ccnc4cc(Cl)ccc34)ccc21", "growth": "95.7%"},
      {"smiles": "COCCOc1ccc2ncc(C#Cc3cncc(C(=O)Nc4ccc(CN5CCN(C)CC5)c(C(F)(F)F)c4)c3)n2n1", "growth": "10.2%"},
      {"smiles": "O=C(CCCCCCNC(=O)C(O)(O)C(F)(F)F)Nc1ncc(-c2ccccc2)s1", "growth": "2.31% (active)"},
      {"smiles": "CCCCN1C(=O)/C(=c2\\sc3n(c2=O)C2C(NN=3)N(CC)C(=O)N2CC)c2cc(C)ccc21", "note": "(stereo not given)", "growth": "97.9%"}
    ]}
  ]
}
